# NADH enzymes: inhibitors of enzymes used to reach an NAD/NADH endpoint | 65,000 compounds, 0.02% hits | coupled PK/LDH NADH assays, four targets | IC50, µM (top dose mostly 10 µM), without a hit: top-dose inhibition;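 active = single-dose screening hits from any of four coupled enzyme assays that gave an IC50 when retested across doses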;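 also: the DPM-DC format reads NADH fluorescence rather than 340 nm absorbance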
# DPM-DC inhibit: S. pneumoniae DPM-DC inhibition; purified DPM-DC, PK/LDH coupled NADH fluorescence; calls only at 10 µM; 65,000 compounds, 0.49% hits; AID 556;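 active = the 320 compounds with the highest percent inhibition in the single-dose primary screen, excluding strongly autofluorescent ones, cut at about 32% in these data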;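 also: kinetic rate of NADH fluorescence loss reporting ADP formed by the decarboxylase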
# PMK inhibit: S. pneumoniae PMK inhibition. AID 539. inhibition, % at 10 µM. 65,000 compounds, 0.49% hits. purified PMK, PK/LDH-coupled NADH absorbance 340 nm;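 active = top-ranked compounds by inhibition in the single 10 µM screen, taking a fixed number of the strongest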;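 also: 0% = full reaction with DMSO carrier and 100% = background rate without enzyme reaction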
# MK inhibit: blocks S. pneumoniae mevalonate kinase. 65,000 compounds, 0.48% hits. purified MK, PK/LDH-coupled NADH absorbance 340 nm. AID 555. inhibition, % at 10 µM;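 active = ranked among the strongest by inhibition in the single 10 µM screen, a fixed top-ranked set picked for dose follow-up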
# Autofluor 339: intrinsic fluorescence of library compounds, ex339/em460 – biochemical, MLSMR library, data from DPM-DC assay, artefact control, profiling panel; fluorescence fold increase at 10 µM; compound autofluorescence, ex339/em460 nm, NADH buffer; hits give high values; 1 = no-compound wells, NADH background; 65,000 compounds, 5.5% hits;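 active = at 10 µM, mean starting fluorescence two-fold or more over control wells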;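 also: signal is the first read of a kinetic run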
# A340 absorber: absorbance at 340 nm. compound absorbance at 340 nm, fold over control. fold change at 10 µM. 65,000 tested, under 10 active;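 active = at 10 µM dose, initial 340 nm absorbance at least 2 fold that of control wells; inactive = change under 2 fold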;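 also: initial absorbance extrapolated from kinetic A340 decline of NADH oxidation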
# * hit, by the source's call; i = inactive; . = not tested or not shown; + = active, no number. An excerpt weighted towards active compounds, which were near 6.3% of everything screened.
SMILES,NADH enzymes,DPM-DC inhibit,PMK inhibit,MK inhibit,Autofluor 339,A340 absorber
COc1ccccc1NC(=O)c1cc2ccc(O)cc2o/c1=N\O,3%,i,10,0,1.5,1.1
COCCCNC(CC(=O)Nc1ccc(N(C)C)cc1)C(=O)O (configuration not stated),8%,i,15,0,1,1
CC(O)c1n(C)c(Cl)c[n+]1C (configuration not stated),2%,i,0,11,1.1,1
O=c1nc(-c2ccccc2)c2cc(Cl)ccc2[nH]1,12%,i,8,13,3.1*,1.1
COCCn1c(=NC(=O)CSCC(=O)NC2CCCCC2)sc2cc(OC)ccc21,6%,i,13,4,2*,1.1
CC(NC(=O)CSc1nc2ccccc2c(=O)n1CCCO)c1ccccc1 (configuration not stated),6%,i,18,0,1.1,1
COc1cc2cc(CN(CCCO)S(=O)(=O)c3ccccc3)c(=O)[nH]c2cc1OC,3%,.,0,5,3.9*,1.1
CCOC(=O)c1[nH]c2ccc(OC)cc2c1NC(=O)CCN1CCCC(C)C1 (configuration not stated),0%,.,0,.,2.2*,1.1
COc1cccc(-c2cc(C(=O)Nc3cc(C)n(Cc4ccc(Cl)cc4)n3)no2)c1,2%,i,8,1,1.1,0.99
Cc1cc(OCC(=O)N2CCOCC2)ccc1NC(=O)C1CCCCC1,6%,i,5,12,1.1,1.1
CCN(CC)S(=O)(=O)c1ccc(NC(=O)c2cccc3c2C(=O)N(CCOC)C3)cc1,9%,+,18,10,1.3,0.98
C[C@@H]1C[C@H](O)c2cc(Cl)ccc2N1,4%,i,13,9,1,0.99
Cc1ccc(OCC(=O)Nc2ccc(-c3nc4ncccc4o3)cc2)c(C)c1,0%,.,0,0,2.2*,1.2
COc1ccc(CCNc2oc(COc3ccccc3F)nc2C#N)cc1OC,6%,i,13,5,1.1,1
COc1ccc(N2CC(C(=O)NCCCN3CCOCC3)CC2=O)cc1 (configuration not stated),17%,i,0,51*,1.1,1
CN1CC=C2C(C#N)=C(N)C(C#N)(C#N)[C@H](c3cccc(Cl)c3)C2C1 (some centres not stated),4%,i,0,6,1.4,1
COC(=O)c1sc2ccccc2c1C(=O)OC,5%,i,14,1,1.2,1
CC1CCN(S(=O)(=O)c2ccc3[nH]cc(C(=O)NCCN4CCOCC4)c(=O)c3c2)CC1,2%,.,12,0,1.8,1
Cc1nn(Cc2ccccc2)c2c1C(c1ccco1)C(C#N)=C(N)O2 (configuration not stated),8%,i,9,15,1,1.1
CC1CCCCN1S(=O)(=O)c1ccc(NC(=O)CSc2nnnn2C)cc1 (configuration not stated),8%,i,14,9,0.99,0.99
CCC(C)NC(=O)CCC(=O)Nc1ccc2nc(N3CCOCC3)cc(C)c2c1 (configuration not stated),4%,.,8,0,5*,1.1
NC(=O)c1c(NC(=O)c2cc3ccccc3o2)sc2c1CCC2,5%,.,9,0,2.1*,1.1
N#Cc1c(N)nc(N2CCCC2)c(C#N)c1-c1ccc(Cl)cc1,4%,i,8,3,1.1,1
N#Cc1nc(-c2ccccc2Cl)oc1N1CCCCC1,3%,i,6,3,2,1
COc1ccc2cc3cc(C(=O)NCC4CCCO4)oc3nc2c1 (configuration not stated),2%,.,7,0,3.5*,1
SMILES,NADH enzymes,DPM-DC inhibit,PMK inhibit,MK inhibit,Autofluor 339,A340 absorber
N#Cc1c2c(c(N3CCN(c4ccccn4)CC3)n3c1nc1ccccc13)CCC2,2%,i,0,5,1.2,1
COc1cc(-c2nc3cnccn3c2Nc2ccccc2)ccc1O,3%,.,2,3,2.1*,1.1
CCc1nnc(NC(=O)CSc2nnc(CNc3ccc(F)cc3)n2C2CCCCC2)s1,3%,i,9,1,1.1,0.99
COC(=O)C1=C(C)NC(C)=C(C(=O)OC)C1c1cc2cc(C)ccc2[nH]c1=O,4%,i,7,9,2.7*,1
COc1ccccc1N1CCN(C(=O)CSc2nnc(NC(=O)C3CC3)s2)CC1,5%,i,11,5,1.1,0.99
CC1=C(C(=O)N2CCCCC2)C(c2cccs2)C2=C(CCCC2=O)N1 (configuration not stated),3%,.,9,0,2.1*,1.1
CC(C)Cc1nc(N2CCCCC2)c(C#N)c2c1CCC2,3%,i,5,4,1.8,1
CCOC(=O)c1c(NC(=O)c2ccco2)sc2c1CCCCC2,8%,.,15,0,2.1*,1.1
C=CCn1c(-c2ccc(OC)cc2)nc2ccccc21,2%,i,7,2,1.1,0.98
COc1ccc(N(CC(=O)NCc2cccs2)S(=O)(=O)c2cccnc2)cc1,20%,i,10,47*,1,1.1
CC(Sc1ccc2nnc(-c3ccc(F)cc3)n2n1)C(=O)O (configuration not stated),12%,i,6,18,1.8,1.1
CC(C)Cc1nnc(NC(=O)c2ccncc2)s1,9%,i,14,0,1,1.1
Cn1nc(-c2ccc(Cl)cc2)c2cc(C(=O)NCCCN3CCOCC3)sc21,8%,.,10,6,2.1*,1.1
CC(=O)Nc1ccc(S(=O)(=O)N2CCN(c3cc(C)nc4ccccc34)CC2)cc1,3%,i,18,5,1,1
COc1ccc(O)c(/C=c2/sc3nc4cc(C)c(C)cc4n3c2=O)c1,11%,i,17,15,1.2,1
COc1ccc(-c2nc3nc(C)cc(C)n3n2)cc1,5%,.,5,5,3.7*,1
COc1ccc(NC(=O)c2nc[nH]c2C(=O)Nc2ccccc2C)cc1,7%,i,9,0,3.2*,1.1
O=C(CC12CC3CC(C1)CC(CC(=O)N1CCCC1)(C3)C2)N1CCCC1,0%,i,0,0,1.1,1.1
CCc1c(C)c2ccc(O)c(CN(C)C)c2oc1=O,6%,.,0,12,2.3*,1.2
COc1ccc(N2CCN(c3cc(C)c4ccc(O)cc4n3)CC2)cc1,3%,.,5,0,2.1*,1.1
COC(=O)c1[nH]c2cccc(OC)c2c1NC(=O)CN1CCOCC1,3%,i,0,2,2.9*,1.1
COc1ccc(NC(=O)CSc2c(C)nn(-c3nnc(C)c(=O)[nH]3)c2C)cc1,2%,i,12,4,1,1
Cc1nn(C)c(C)c1S(=O)(=O)N1CCC(C(=O)NCC2COc3ccccc3O2)CC1 (configuration not stated),2%,i,1,5,1.1,1

# Screening data deposited in PubChem by SRMLSC.
